Each structure is given as a SMILES string. Active and inactive are the calls of the source. How the source made its calls: active means hit-call score of the fitted dose curve at least 0.9, where 1 is the maximum; inactive means score below 0.9.

Read-out in this assay: sulfotransferase 2A1 (SULT2A1), SULT2A1 (gene 6822)
Description: LTEA_HepaRG_SULT2A1: Life Technologies and Expression Analysis (LTEA) Assay for sulfotransferase 2A1 (SULT2A1) using HepaRG (AID 2283531). The following applies: mRNA level, 48 h; actives raise or lower the signal. As for the experimental part:
LTEA_HepaRG is a cell based, multiplexed-readout assay that uses HepaRG, a human liver cell line, with measurements taken at 48 hours after chemical dosing on a 96-well plate.LTEA_HepaRG_SULT2A1 is one of 102 assay component(s) measured in the LTEA HepaRG cell culture assay. It is a marker of NR mediated transport.Data from the assay component LTEA_HepaRG_SULT2A1 was analyzed into 1 endpoint. This assay endpoint, LTEA_HepaRG_SULT2A1, was analyzed with bidirectional fitting relative to DMSO as the negative control and baseline of activity. Using a type of inducible reporter, measures of mRNA induction for gain or loss-of-signal activity can be used to understand regulation of transcription factor activity. To generalize the intended target to other relatable targets, this assay endpoint is annotated to the transferase intended target family, where the subfamily is sulfotransferase.
A total of 1060 chemcials from the ToxCast library were tested in eight-point concentration-response experiments. Cell culture and cytotoxicity assays were conducted at Thermo Fisher Scientific's Custom Services facility (Madison, WI). A single lot of human HepaRG cells (Thermo Fisher Scientific, Frederick, MD) was used for the cell culture experiments. 96-well format collagen type I coated plates of human HepaRG cells were prepared using established methods. Briefly, cryopreserved HepaRG cells were thawed, plated at a density of approximately 100,000 cells/well in HepaRG Thaw, Plate, and General Purpose media (HPRG770, Thermo Fisher Scientific), and incubated for 48 hours. 0.5% DMSO was selected as vehicle control to balance the requisite need of DMSO in HepaRG cultures to maintain differentiation (for example, baseline metabolism, proportions of hepatocytes vs. cholangiocytes), while enabling further hepatic receptor pathway activation (for example, PXR and CAR) in response to chemical exposure. 48 hours after plating, the culture medium was replaced with HepaRG Serum-Free Incudtion Media. Cells were exposed to each test chemical in duplicate and maintained in CO2 incubators for another 48 hours. Chemical plates were thawed to room temperature and 200x concentrations of treatment groups were prepared. 8-point conentration-reponse curves were made with the highest exposure at 100 uM, followed by half-log dilutions, all in 0.5% DMSO. Each test plate contained variouse controls, induction positive controls (1mM phenobarbital), cytotoxicity positive controls ([…] aflatoxin B1), vehicle controls (0.5% DMSO), and total lysis controls (0.5% DMSO). Cell morphology images were taken using an Essen IncuCyte FLR automated microscope, with six 96-well plates imaged in about 24 minutes. Images were captured and exported and JPEG files. Spent culture media was transfered to black-well plates for the LDH assay, and remaining media was sorted at -80 C for later use. Cells were treated with RLT buffer and frozen until shipped for gene expression analysis. Total RNA was isolated from the cell suspension in 75 uL of Buffer RLT (Qiagen, Germantown, MD 20874) by Quintiles/Expression Analysis (Durham, NC) using a custom isolation procedure. Total RNA from each plate well was transferred to a preamplification plate. Fluidigm's 96.96 Dynamic ArrayTM (Fluidigm, Amsterdam, the Netherlands) technology was used for gene expression analyses by quantitative reverse transcription polymerase chain reaction (qRT-PCR, performed by Quintiles/Expression Analysis, Durham, NC)89. Standard TaqManTM Assays (Applied Biosystems/ThermoFisher Scientific, Foster City, CA) were used to assess the expression of 93 genes selected based on their selectivity and sensitivity to important hepatic receptors known to be modulated by environmental chemicals; importance in human hepatocyte functionality; and hepatotoxicity. […]
Consider `CO[C@@H]1[C@H](OC(=O)NC(=O)CCl)CC[C@]2(CO2)[C@H]1[C@@]1(C)O[C@@H]1CC=C(C)C`, for which the compound was called inactive.
Take `O=C(O)C1C2CCC(O2)C1C(=O)O` (stereo not given): the AC50 was 76 µM (active).
Regarding `[As]#[In]`, the call was inactive.
Still for that read-out and setting: under `ClCCOCCCl` stands “inactive”.
On to `C[C@]12C=CC3=C4CCC(=O)C=C4CC[C@H]3[C@@H]1CC[C@@H]2O`, for which the AC50 was 81.8 µM (active).
Consider `CCCCCCCCn1sccc1=O`, for which the call was inactive.
As for `Nc1ccc(Cl)cc1N`, the AC50 was 35.4 µM (active).
Regarding `CCC12COCN1COC2`, the result was inactive.
Still for that read-out and setting: to `ClC1=C(Cl)[C@]2(Cl)[C@H]3[C@H]([C@@H]4C=C[C@H]3C4)[C@@]1(Cl)C2(Cl)Cl` belongs “inactive”; to `Cc1ccc(N)cc1`, “inactive”; to `[O-][Cl+]O`, “inactive”.
The same measure, in the same setting: to `Oc1ccccc1Cl` belongs “inactive”.
Consider `Nc1ccc(N=Nc2ccccc2)cc1`, for which the AC50 was 22.4 µM (active).
Consider `COC(=O)c1ccccc1N`, for which the call was inactive.
Still for that read-out and setting: under `CN(C)c1ccccc1` stands “inactive”.
As to `Cc1ccc(N=C=O)cc1N=C=O`, the AC50 is 31.4 µM (active).
In the case of `CC(O)CCO` (stereo not given), the call was inactive.
On to `c1ccc(C2CO2)cc1` (stereo not given), for which the outcome was inactive.
The same measure, in the same setting: under `OCCOCCO` stands “inactive”; under `Clc1ccccc1Cl`, “inactive”; under `CN(C)C(=O)Nc1ccc(Cl)cc1`, “inactive”.
Same read-out and setting: to `OCCCl` belongs “inactive”; to `CCCSC(=O)N(CCC)CCC`, “inactive”.
Regarding `Clc1ccc(C(c2ccc(Cl)cc2)C(Cl)(Cl)Cl)cc1`, the compound was classed as inactive.
Take `Clc1ccc(C(c2ccc(Cl)cc2)C(Cl)Cl)cc1`: the compound was called inactive.
Take `CCCCCCCCCCCCCN1CC(C)OC(C)C1` (stereo not given): the compound was called inactive.
Turning to `COP(=S)(OC)SCN1C(=O)c2ccccc2C1=O`, the compound was classed as inactive.
Same read-out and setting: under `CC(C)(C)OOC(=O)c1ccccc1` stands “inactive”.
On to `CC(C)(C)OOC(C)(C)CCC(C)(C)OOC(C)(C)C`, for which the outcome was inactive.
With `Clc1ccc(Cl)c(Cl)c1`, the concentration at half-maximal activity (AC50) was 83.5 µM (active).
Take `CN(C)[C@@H]1C(=O)C(C(N)=O)=C(O)[C@@]2(O)C(=O)C3=C(O)c4c(O)cccc4[C@@](C)(O)[C@H]3C[C@@H]12`: the call was inactive.
The same measure, in the same setting: under `CN(C)c1ccc(C(=O)c2ccc(N(C)C)cc2)cc1` stands “inactive”; under `OCCCBr`, “inactive”.
Consider `CCC[CH2][Sn]([Cl])([CH2]CCC)[CH2]CCC`, for which the AC50 is 1.63 µM (active).
As to `CC(C)COC(=O)c1ccccc1C(=O)OCC(C)C`, the result was inactive.
On the same count and under the same terms, to `CCN(CC)CCO` belongs “inactive”.
In the case of `CCOC(=O)[C@]1(c2ccccc2)Oc2ccccc2[C@@H]1N`, the AC50 is 93.2 µM (active).
Regarding `Cc1ccc([N+](=O)[O-])cc1`, the result was inactive.
On the same count and under the same terms, under `c1ccc(NNc2ccccc2)cc1` stands “inactive”.
Consider `Brc1ccc(Oc2ccccc2)cc1`, for which the compound was called inactive.

For the origin of these results see PubChem BioAssay (EPA / NIEHS).
